{
  "source": "PubChem BioAssay (NCI)",
  "note": "This is part of a sample that, as a whole, favours compounds with a hit. Of some 83,000 tested, about 20% had one in any assay.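 Single-dose data. Exposure time 48 hours. Values below 10 considered active.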 Active and inactive are the calls of the source.",
  "data": [
    {"tested_on": "NCI-H23 lung", "assay": "NCI-60 one-dose screen, 48 h (100 = growth as untreated, 0 = no growth, -100 = all killed)", "conditions": "10 µM", "values": [
      {"smiles": "O=[N+]([O-])c1ccc(Sc2ccncn2)c([N+](=O)[O-])c1", "growth": "60% (inactive)"},
      {"smiles": "COc1ccc(NC(=O)CCl)cc1", "growth": "61.7% (inactive)"},
      {"smiles": "Cc1cc(=O)cc(C)n1-c1ccccc1", "growth": "96.5% (inactive)"},
      {"smiles": "CC(=O)Oc1ccc(Br)cc1C(=O)O", "growth": "98.6% (inactive)"},
      {"smiles": "CC1CCC(C(=O)O)N1", "note": "(stereo unspecified)", "growth": "89.2% (inactive)"},
      {"smiles": "O=C(CCNNC(=O)c1ccncc1)NCc1ccccc1", "growth": "95.8% (inactive)"},
      {"smiles": "CCOC(=O)c1[nH]c(C)c(C(C)=O)c1C", "growth": "94.2% (inactive)"},
      {"smiles": "CCOc1ccc(/C=C/C(=O)c2ccccc2)cc1", "growth": "106% (inactive)"},
      {"smiles": "Cc1cc(C)c(N)c(S(=O)(=O)O)c1", "growth": "92% (inactive)"},
      {"smiles": "CC(C)CCCC(=O)O", "growth": "106% (inactive)"},
      {"smiles": "N#Cc1c(N)sc(=S)c2c1CCCC2", "growth": "101% (inactive)"},
      {"smiles": "Cc1cccc(C(=O)N(C(C)C)C(C)C)c1", "growth": "102% (inactive)"},
      {"smiles": "O=C(O)C(c1ccccc1)C(O)c1ccccc1", "note": "(stereo unspecified)", "growth": "104% (inactive)"},
      {"smiles": "S=C(Nc1ccccc1)N1CCCCC1", "growth": "99.9% (inactive)"},
      {"smiles": "N=c1c(C(=O)OCc2ccccc2)ncc(CCl)n1O", "growth": "100% (inactive)"},
      {"smiles": "O=C(c1ccc(O)cc1)c1ccc(O)cc1", "growth": "106% (inactive)"},
      {"smiles": "O=C(CS)Nc1ccc2ccccc2c1", "growth": "111% (inactive)"},
      {"smiles": "O=c1cc(-c2ccccc2)oc2c1ccc1ccccc12", "growth": "85.2% (inactive)"},
      {"smiles": "O=c1cc2oc3cc(O)c(O)cc3c(-c3ccccc3O)c-2cc1O", "growth": "82.4% (inactive)"},
      {"smiles": "Nc1ccccc1C(=O)Nc1ccc(Cl)cc1Cl", "growth": "92.6% (inactive)"},
      {"smiles": "O=C(c1ccc(Cl)cc1)c1ccccc1Cl", "growth": "91.2% (inactive)"}
    ]}
  ]
}
